# Measured values from PubChem BioAssay (NCI).
# About 83,000 compounds went through this panel and 20% of them were active in at least one assay; those are over-represented in the sample as a whole.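 A percent growth of 40 corresponds to 60% growth inhibition; 0 means no net growth; -100 means all cells died. Active threshold: below 10.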 Values without a mark were called inactive. Calls of active or inactive are those of the source.
# Tested on: CCRF-CEM leukemia
# Test: NCI-60 one-dose screen, 48 h (100 = growth as untreated, 0 = no growth, -100 = all killed)
# Settings: 10 µM unless noted
# Method: Growth inhibition of the CCRF-CEM human tumor cell line is measured as a screen for anti-cancer activity. Cells are grown in 96 well plates and exposed to the test compound for 48 hours. Compounds are tested at a single concentration, which is 10^-5 M for most compounds. The reported endpoint is percent growth (GI% or GIPRCNT), where numbers from 0 - 100% represent growth inhibition, and numbers from -100% - 0 represent cell death. For example, a value of 40 represents 60% growth inhibition. A value of 0 means no net growth occurred over the course of the experiment. A value of -40 indicates 40% of cells at the beginning of the experiment died by the end of the experiment. A value of -100 means all cells are dead at the end of the experiment.
# NCI-60 Human Tumor Cell Lines Screen was performed using the standard one-dose NCI protocol, which is described in more detail at https://dtp.cancer.gov/discovery_development/nci-60/default.htm.
# Compounds with GIPRCNT values below 10 were considered active. Activity score was based on GIPRCNT using the following formula: […]
# Score is 0 for GIPRCNT values of 100 or above, 50 for GIPRCNT values of 0, and 100 for GIPRCNT values of -100.
row,Compound,growth
1,Cc1cc(NC(=O)COC(=O)c2sc3cc(F)ccc3c2Cl)no1,66.9%
2,COc1cc(Cn2c(SCC(=O)Nc3ccc(Cl)cc3)nc3ccccc3c2=O)cc(OC)c1OC,83.1%
3,Cn1c(-c2nonc2NC(=O)c2ccc(F)cc2)nc2ccccc21,105%
4,O=C1NCC(c2cc3ccccc3[nH]c2=O)Nc2ccccc21 (stereo not given),110%
5,O=S(=O)(NCCCNc1nccc(-c2c(-c3ccccc3)nc3sccn23)n1)c1ccc(F)cc1,31.2%
6,CC(=O)/C=C/c1cc2cc(Cl)ccc2[nH]c1=O,69%
7,CC(C)C[C@H](NC(=O)[C@H](Cc1ccccc1)n1ccc(N2CCCCC2)cc1=O)B(O)O,1.97% (active)
8,COc1ccc(/C=C/c2cc(N3CCOCC3)c3cc(F)c(F)cc3n2)cc1OC,12.3%
9,CC1=NN2C(=NC3=C(CCC/C3=C\c3ccc(Cl)cc3)C2c2ccc(Cl)cc2)S1 (stereo not given),84.7%
10,Nc1c(C(=O)Nc2cccc(C(F)(F)F)c2)sc2nc3c(cc12)CCCCCC3,51%
11,c1ccc2nc(-c3ccc4ccccc4n3)ccc2c1,90%
12,COc1ccc([N+](=O)[O-])c(/C=C/C(=O)c2ccccn2)c1,49.6%
13,CC(Cc1nnc(SCC(=O)Nc2ccc(I)cc2)n1N)c1ccccc1 (stereo not given),54.9%
14,Cc1ccc(Nc2ncnc3c2sc2ncccc23)cc1,116%
15,Cn1c(C(N)=O)cc2c1-c1nc(NC3CCCCC3)ncc1CCC2,93.9%
16,CC(=O)Nc1nc(C(=O)N2N=C(C)/C(=C/c3ccccc3)C2=O)cs1,98.7%
17,O=c1c2cccc3c(Nc4ccc(F)cc4)ccc(c32)c2nc3ccccc3n12,94.1%
18,O=C(NCCc1c[nH]c2ccccc12)C1Cc2ccccc2CN1C(=O)c1ccco1 (stereo not given),81.2%
19,c1ccc(CCn2nnc3c(Nc4ccc(N5CCOCC5)cc4)ncnc32)cc1,71.6%
20,CCNCc1ccncc1,95%

row,Compound,growth
1,Nc1nc(Cl)c2c(ncn2Cc2ccc(CCl)cc2)n1,1.58% (active)
2,COc1ccc(C2=CC(c3ccc(Oc4ccnc5cc(Cl)ccc45)c(OC)c3)c3c(nc(OC)[nH]c3=O)N2)cc1 (stereo not given),26.8%
3,Nc1c(C(=O)c2ccc(F)cc2)sc2nc3c(cc12)CCCC3,77.9%
4,CCC(c1ccc(OC)cc1)C(CC)c1ccc(OCC[N+](C)(C)C)cc1 (stereo not given),58.8%
5,Nc1cc2c(cc1N)-c1cc(N)c(N)cc1C2,88.2%
6,Cc1cnc(NC(=O)C(Cc2ccccc2)NC(=O)c2ccccc2)s1 (stereo not given),81.3%
7,C=C1C(=O)O[C@H]2[C@H](O)[C@@H](C)CCC/C(C)=C/CC[C@@]3(C)O[C@@H]3C[C@@H]12,79.5%
8,Cc1nc2sccn2c1-c1csc(Nc2ccccc2Cl)n1,48.6%
9,O=C(NCCCN1CCN(CCCNC(=O)C2CCCCC2)CC1)C1CCCCC1,91.9%
10,COc1ccc(C2SCC(=O)N2NC(=O)c2ccc(NC(=O)c3ccccn3)cc2)cc1OC (stereo not given),101%
11,Cc1cc(Nc2nc(-c3ccc(F)cc3)nc3ccccc23)n[nH]1,44.5%
12,O=C1CCC/C=C\C[C@H]2C=CC(=O)/C2=C/C[C@H](C/C=C\CC(F)(F)F)O1,-5.64% (active)
13,COc1ccc(C(=O)c2cc(OC)c(OC)c(OC)c2)cc1/C=C/C(=O)c1ccc2c(c1)OCO2,-9.53% (active)
14,O=C1NC(Cc2c[nH]c3ccccc23)C(=O)N1Cc1ccc(Cl)cc1 (stereo not given),70.1%
15,COC(=O)CCCCCN=Cc1c(O)c(O)c(C(C)C)c2cc(C)c(-c3c(C)cc4c(C(C)C)c(O)c(O)c(C=NCCCCCC(=O)OC)c4c3O)c(O)c12,18.1%
16,Cc1ccnc2nc(C(=O)OCC(=O)Nc3ccc(-c4ccccc4)cc3)nn12,91.6%
17,COc1ccc2c(c1)NC(=O)CN2c1nc(NC2CC2)nc2ccccc12,31.7%
18,O=c1oc2cc(OS(=O)(=O)c3ccc(F)cc3)ccc2c2c1CCCCC2,36%
19,O=C(CCCn1c(=O)c2sc3ccccc3c2n2nnc(-c3ccccc3)c12)NCCc1cnc[nH]1,42.6%
20,COc1cccc(C2CC(=O)Nc3c2c(C)nn3-c2nc3ccccc3[nH]2)c1OC (stereo not given),8.46% (active)
